A selection: hits, their analogues and other compounds. The true share with any hit is near 1%.
TrxR1 substrate: qHTS Assay for Substrates of Mammalian Selenoprotein Thioredoxin Reductase 1 (TrxR1): qHTS; purified TrxR1 substrate turnover, NADPH consumption readout; Thioredoxin reductase 1, cytoplasmic (Rattus norvegicus), O89049; Potency, µM (series often up to 114 µM), for inactives: at the highest dose activity change, negative = substrate turnover; actives 0.01% (n = 390,000); further: nearly all actives have a fitted effect of over 50% in size
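Rat TrxR1, dispensed at 90 nM, was prereduced with 400 uM NADPH (final) for 5 min at ~22 deg C, then incubated with compound 15 min before 400 uM selenite. A first-read NADPH fluorescence drop versus no-compound background flagged substrates.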
GALK inh: qHTS Assay for Inhibitors of Human Galactokinase (GALK). Potency, µM (titrated, usually from 57.5 µM), without a hit: at the top dose activity change, negative = inhibition, actives largely listed as inhibitors. Purified GALK, Kinase-Glo residual ATP luminescence. P51570. actives 0.007% (n = 270,000)
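Human GALK (5 nM) with 35 uM ATP and 100 uM galactose in 20 mM HEPES pH 8.0, 5 mM MgCl2, 60 mM NaCl, 1 mM DTT, 0.01% BSA. After 1 h at room temperature, leftover ATP was read by Kinase-Glo Plus luminescence.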
USP2a inh: qHTS Assay for Inhibitors of Ubiquitin-specific Protease USP2a Using CHOP2 as the Reporter; USP2 core, Ub-CHOP2 coupled fluorogenic reporter, 485/531; Potency, µM (top dose mostly 38.3 µM), for inactives: at the highest dose activity change, negative = inhibition, usual class: inhibitors; AID 463254, 2010; actives 0.01% (n = 330,000);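 further: plate controls were DMSO wells for no effect and full inhibition by NEM control for full effect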
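USP2 core (10nM final) preincubated 30min RT with compound in 20mM Tris-HCl pH 8.0, 2mM CaCl2, 2mM beta-mercaptoethanol, 0.05% CHAPS; 25nM Ub-CHOP2 plus 25nM reporter substrate added, fluorescence (Ex485/Em531) read after 60min.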
Eya2 phos inh: qHTS Assay for Inhibitors of the Phosphatase Activity of Eya2 | Protein phosphatase EYA2 (Homo sapiens), O00167 | Potency, µM (titrated, usually from 76.9 µM), without a hit: at the highest dose activity, negative = inhibition, hits mostly inhibitors | recombinant Eya2, OMFP fluorescence dephosphorylation (OMFP is methylfluorescein phosphate) | actives 0.006% (n = 330,000)
Target sequence (O00167 whole entry, looked up): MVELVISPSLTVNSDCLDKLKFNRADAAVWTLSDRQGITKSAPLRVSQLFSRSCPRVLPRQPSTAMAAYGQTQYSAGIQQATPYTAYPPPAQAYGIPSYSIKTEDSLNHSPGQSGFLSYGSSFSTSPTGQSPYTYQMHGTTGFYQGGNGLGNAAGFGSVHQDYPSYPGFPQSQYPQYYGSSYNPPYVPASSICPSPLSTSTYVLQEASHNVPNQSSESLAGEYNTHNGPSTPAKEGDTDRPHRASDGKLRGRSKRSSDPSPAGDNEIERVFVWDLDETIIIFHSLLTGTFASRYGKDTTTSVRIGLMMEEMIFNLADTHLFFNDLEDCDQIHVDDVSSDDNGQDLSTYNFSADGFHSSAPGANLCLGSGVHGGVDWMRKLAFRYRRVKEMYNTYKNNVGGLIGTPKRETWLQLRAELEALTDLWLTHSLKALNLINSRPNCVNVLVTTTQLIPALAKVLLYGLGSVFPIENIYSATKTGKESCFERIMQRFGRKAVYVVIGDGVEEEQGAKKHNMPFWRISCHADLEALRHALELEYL
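Eya2 (0.2 uM) preincubated 10 min at ambient with compound, then OMFP substrate added at 50 uM; 10 min reaction in 50 mM HEPES pH 7.5, 50 mM NaCl, 5 uM MgCl2, 0.05% BSA, 1 mM DTT. Fluorescence read at Ex 485/Em 525 nm.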
TrxR1 inh: qHTS Assay for Inhibitors of Mammalian Selenoprotein Thioredoxin Reductase 1 (TrxR1): qHTS. actives 1% (n = 390,000). recombinant rTrxR1, NADPH fluorescence consumption, selenite substrate. Potency, µM (series often up to 114 µM), inactives show top-dose activity change, negative = inhibition, usual class: inhibitors. Thioredoxin reductase 1, cytoplasmic (Rattus norvegicus), O89049; further: nearly all actives have a fitted effect of over 65% in size
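Rat TrxR1 (90 nM in the dispensed reagent) was pre-reduced with 400 uM NADPH for 5 min at room temperature, then incubated with compound for 15 min. After 400 uM selenite was added, NADPH fluorescence (Ex 340/Em 450 nm) was followed for 8 min.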
RGS4 inhibitor: Inhibitors of Regulator of G Protein Signaling (RGS) 4: qHTS. Regulator of G-protein signaling 4 (Homo sapiens), P49798. Transcreener GDP fluorescence polarization, RGS4-accelerated GTP hydrolysis. Potency, µM (titrated, usually from 114 µM), for the others: top-dose activity change, negative = inhibition, usual class: inhibitors. actives 0.039% (n = 390,000); further: nearly all actives have a fitted effect of over 75% in size
Target sequence (P49798 whole entry, looked up): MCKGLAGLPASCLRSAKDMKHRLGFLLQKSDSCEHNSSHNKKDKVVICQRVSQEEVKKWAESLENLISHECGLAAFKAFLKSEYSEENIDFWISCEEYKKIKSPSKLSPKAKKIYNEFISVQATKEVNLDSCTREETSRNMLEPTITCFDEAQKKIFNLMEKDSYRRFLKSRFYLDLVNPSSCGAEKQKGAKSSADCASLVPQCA
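MLSMR compounds (23 nl, pin-transferred) preincubated 10 min at room temperature with a 500nM (2x) first reagent, then RGS4 at 900nM (2x) plus Transcreener GDP mix added; fluorescence polarization (620/688 nm) read before and after 90 min at 30 °C.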
An asterisk follows results filed as active; i = inactive; ? = inconclusive; · = not tested or not shown; ! = a repeat was not active; [ ] = dose if it differs, or a comment. The call rests on the fitted dose curve; in most records, active means well fitted curve in the direction sought with a large enough effect; inconclusive means small, poorly fitted or top-dose-only effect, or another doubt; inactive means no such curve, though single readings can be large; an effect the other way counts as inactive or inconclusive. Unless noted, on the % scale 0 is the no-effect control and ±100 the full control effect; potency means the concentration at half of the fitted maximal effect.

SMILES	TrxR1 substrate	GALK inh	USP2a inh	Eya2 phos inh	TrxR1 inh	RGS4 inhibitor
O=C(Nc1cccc(NC(=O)c2ccc(-c3ccc(Br)cc3)o2)c1)c1ccco1	40%	-4%	1%	3%	79µM*	?
COc1ccc(-c2nn(CCC#N)cc2C=C(C#N)C#N)cc1	-14%	1%	-1%	-2%	?	1%
COc1cccc2cc(C(=O)Nc3ccc(CC(=O)O)cc3)c(=O)oc12	-4%	·	·	·	7%	-30%
CCCCn1c(/C=C/c2ccco2)nc2ccccc21	5%	0%	3%	-4%	50µM*	-36%
COc1ccc(OC)c(C(Cc2ccnc3ccccc23)Cc2ccnc3ccccc23)c1	0%	·	·	·	27%	·
C[N+](C)(C)c1ccc(/C=N/Nc2nc(Cl)c(C#N)c(Cl)c2Cl)cc1	-13%	1%	3%	-6%	71µM*	-26%
COc1ccc(C2Nc3ccccc3C(=O)N2c2ccc(F)cc2)cc1COc1ccc(NC(C)=O)cc1 (stereo not drawn)	52%	·	·	·	33%	-6%
O=C(O[C@H]1[C@H](Cc2ccccc2)NS(=O)(=O)[C@H]2C[C@@H]3C=C[C@]12O3)c1ccccc1Br	2%	·	·	·	8%	·
CCCCCCC[n+]1ccc(C)c2ccccc21	3%	·	·	·	-6%	·
Cc1ccc(-c2nn(CCC#N)cc2C=C(C#N)C#N)cc1	1%	1%	4%	1%	7.9µM*	-33%
O=C(COc1ccc2cc(-c3ccccc3)c(=O)oc2c1)NCC1CCC(C(=O)O)CC1 (stereo not drawn)	892%	·	-2%	1%	32µM*	1%
Cc1ccnc2ccc3ccccc3c12	456%	·	·	·	89µM*	·
C[C@](N)(Cc1ccc(O)c(O)c1)C(=O)O	15%[57.1 µM]	·	?	2%	?	27µM*!
Cc1ccc(CN2[C@H](C)[C@H](c3ccccc3)OCCS2(=O)=O)cc1	-7%	·	·	·	1%	·
COc1ccccc1C1N=C(Nc2nc3ccccc3o2)NC2=C1C(=O)CC(C)(C)C2 (stereo not drawn)	13%	·	·	·	23%	6%
O=C(Nc1ccc2nc(-c3ccco3)c(-c3ccco3)nc2c1)NC1CC1	1%	1%	1%	3%	4.5µM*	?
CN(C)c1ccc(/C=C/N2C=CCc3c2ccc2ccccc32)cc1	3%	·	·	·	-10%	·
CNC(=O)c1nnsc1S(=O)c1ccc(Cl)cc1 (stereo not drawn)	5%[57.1 µM]	9%	1%	-3%	0.35µM*	?
Cc1cc(=O)oc2c(CN3CCOCC3)c(O)ccc12	i	·	·	·	56µM*	32%
CCOC(=O)C(=Cc1ccc(F)cc1)C(=O)OCC	·	-2%	4%	-4%	·	·
Cc1ccc(C(=O)OCC(=O)N(CC(C)C)c2c(N)n(Cc3ccccc3)c(=O)[nH]c2=O)cc1[N+](=O)[O-]	11%	·	0%	9%	13%	-8%
O=C1C2C(C(=O)N1/N=C/c1ccc(N3CCCCC3)o1)C1C=CC2C12CC2 (stereo not drawn)	-3%	-2%	-1%	-14%	25µM*	-57%
Nc1c(C(=O)Nc2ccc(Br)cc2)sc2nc(-c3ccco3)ccc12	-5%	-1%	-4%	10%	-34%	-20%
CCc1ccc(N/C(SC)=C(/C#N)C(N)=O)cc1	1%[57.1 µM]	-2%	1%	1%	21%[57.1 µM]	-19%
C#CCOCCOCCOCCNc1nc(N2CCN(C(=O)CCCCCCCCCCNC(=O)[C@H](CCCCN)n3cc(C)nn3)CC2)nc(N2CCN(C(=O)CCCCCCCCCCNC(=O)[C@H](CCCN=C(N)N)n3cc(C[C@@H](C)CC)nn3)CC2)n1	-5%	·	11µM*	22µM*	-48%[2.29 µM]	?
SMILES	TrxR1 substrate	GALK inh	USP2a inh	Eya2 phos inh	TrxR1 inh	RGS4 inhibitor
CC(=O)NC(Cc1ccc([N+](=O)[O-])cc1)C(=O)NCC(N)C(=O)c1ccccc1 (stereo not drawn)	1%	·	·	·	4%	·
CCCCCCCCCC[n+]1cccc2cc(Br)ccc21	-3%	·	·	·	1%	·
O=C(C[n+]1ccccc1Cl)c1ccc2ccccc2c1	13%	·	·	·	-5%	·
O=C(CCSc1ccc(Cl)cc1)c1ccco1	4%	4%	-6%	-6%	10µM*	-5%
O=C(O)c1ccc(N/N=C/C(Br)=C/c2ccccc2)cc1	-15%	1%	-2%	-5%	32µM*	-16%
CCOc1ccc(-c2c(C(=O)N/N=C(\C)c3ccncc3)nnn2-c2nonc2N)cc1	13%	7%	-1%	8%	-24%	-24%
O=C(O)/C=C/C(=O)c1c(-c2ccccc2)[nH]c2ccccc12	-7%	-2%	3%	5%	45µM*	-47%
O=C(COC(=O)c1ccc([N+](=O)[O-])o1)NC1CCS(=O)(=O)C1 (stereo not drawn)	-7%	-1%	1%	4%	3.5µM*	21%
O=C1NC(=S)S/C1=C\c1ccc(SCc2ccco2)o1	-3%	·	3%	5%	8.9µM*	-113%
COc1ccc(C(=O)NCC(c2ccc(N(C)C)cc2)N2CCc3ccccc32)cc1 (stereo not drawn)	-2%[57.1 µM]	·	·	·	-20%[57.1 µM]	-16%
COC(=O)N1C(=O)[C@@](c2ccc(OC)cc2)(C(C)C)N1C(=O)OC	4%[57.1 µM]	·	-1%	0%	28µM*	20%
COc1ccc(CCn2c3c(c(=O)[nH]c2=S)CN(Cc2ccccc2)CN3)cc1OC	-7%	·	·	·	?	-3%
CCn1cc(C(=O)NCc2ccco2)c2cc(OC)c(OC)cc2c1=O	4%	1%	2%	3%	-17%	-28%
COc1ccc(C(=O)/C=C/C(=O)N(CC(=O)NC2CCCCC2)Cc2ccc(F)cc2)c(O)c1	7%	3%	-5%	-2%	4µM*	1%
Cc1ccc(/C(O)=C2/C(=O)C(=O)N(CCN3CCOCC3)C2c2ccccn2)cc1 (stereo not drawn)	-2%	0%	-3%	12%	?	-37%
CN(C)c1ccc(/C=C/c2ccnc3ccc(-c4ccccc4)cc23)cc1	-10%	·	·	·	-1%	·
CC(C)(C)n1ncc2c(=O)n(Cc3cccc(-c4cccs4)c3)cnc21	-5%	·	·	·	18%	·
Cn1ncc(SCc2ccccc2)c(Cl)c1=O	3%	1%	-1%	0%	20%	-18%
Cc1ccc(C)c2c(C)ccnc12	61%	·	·	·	64%	·
O=C(O)/C=C/C(=O)Nc1ccc(N2CCOCC2)nc1N1CCOCC1	-4%	-1%	6%	0%	16µM*	?
O=C(COc1ccc2ccc(=O)oc2c1)OCc1ccccc1	12%	-2%	0%	8%	13%	17%
Cc1ccccc1S(=O)(=O)NC1OC(=O)C(Cl)=C1Cl (stereo not drawn)	-8%	-1%	2%	19%	13µM*	-19%

High-throughput results: PubChem, National Center for Advancing Translational Sciences (NCATS)
